KB-3-1 tox: kills parental KB-3-1 adenocarcinoma cells; Potency, µM (top dose mostly 46.1 µM), usual class: cytotoxic; KB-3-1 viability, CellTiter-Glo ATP luminescence, 72 h; 1.4% of 400,000 active; also: nearly all actives have a fitted effect of over 60% in size
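KB-3-1 cells, DMEM (no phenol red) + 10% FBS; compound by pin transfer, 72 h, 37 °C. Readout: CellTiter-Glo luminescence after 10 min. Data normalized, curve-fitted.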
TDP1 cell noCPT: qHTS for Inhibitors of human tyrosyl-DNA phosphodiesterase 1 (TDP1): qHTS in cells in absence of CPT | Potency, µM (highest dose often 46.2 µM), without a hit: at the highest dose activity change, negative = growth inhibition, most hits filed as inhibitors | 15% of 420,000 active | DT40 Tdp1-/- hTDP1 cells, no CPT, ATP luminescence, 48 h; also: nearly all actives have a fitted effect of over 55% in size
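Luminescent ATP content (CellTiter-Glo) served as the growth readout. Knockout chicken DT40 cells expressing human TDP1 were exposed to compounds without camptothecin for a minimum 48 hr at 37 °C.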
HT1080-NT tox: kills 2HG-producing HT-1080-NT fibrosarcoma cells. HT-1080-NT fibrosarcoma viability, CellTiter-Glo ATP luminescence, 48 h. Potency, µM (titrated, usually from 46.1 µM), without a hit: at the highest dose activity, negative = less viability, actives largely listed as cytotoxic. 1.6% of 360,000 active;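 also: NT is the 2HG producing partner of a matched IDH1 knockdown line; 0% = DMSO-treated cells and -100% = media-only wells without cells; nearly all actives have a fitted effect of over 55% in size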
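Viability of the 2HG-overproducing fibrosarcoma line after 48 hours of compound exposure at 37 degrees C was determined by luminescence with CellTiter-Glo, and concentration-effect curves were then fitted and categorized.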
HT1080 IDH1KD tx: HT-1080 IDH1 knockdown cell toxicity (counter line). HT-1080 IDH1 knockdown viability, ATP luminescence, 48 h. Potency, µM (top dose mostly 46.1 µM), inactives show top-dose activity, negative = toxicity, most hits filed as cytotoxic. 2% of 360,000 active;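 also: 0% = DMSO wells and -100% = cell-free medium wells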
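Assay cells: HT-1080 with IDH1 knockdown, 750 per well, RPMI/5% FBS. Exposure: 48 h at 37 °C following 2 h pre-incubation. Read: CellTiter-Glo luminescence; fitted concentration-response, curve class assigned.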
DT40 TDP1 CPT: growth inhibition of DT40 Tdp1-/-;hTDP1 cells with camptothecin (screen for TDP1 inhibitors); Potency, µM (titrated, usually from 46.2 µM), inactives show at the highest dose activity change, negative = growth inhibition, hits mostly inhibitors; 12% of 420,000 active; AID 686979; chicken DT40 Tdp1-/-;hTDP1 cells + 20 nM CPT, ATP luminescence, 48 h; also: nearly all actives have a fitted effect of over 55% in size
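Chicken DT40 Tdp1-/- cells stably complemented with human TDP1 were seeded at 400 cells/well in medium containing 20 nM camptothecin, exposed to pin-transferred compounds, and grown at 37 °C for at least 48 hr. Viability was read as ATP luminescence.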
KB-V1 cytotox: kills drug-selected multidrug resistant KB-V1 cells; KB-V1 MDR cells viability, CellTiter-Glo, 72 h; Potency, µM (doses to about 46.1 µM), most hits filed as cytotoxic; 3.4% of 400,000 active; AID 1347076; also: nearly all actives have a fitted effect of over 60% in size
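Compound-treated KB-V1 multidrug-resistant cells, 72 h, 37 degrees C; viability by CellTiter-Glo. Fitted qHTS curves give the values.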
Active calls of the source: *; i = inactive; ? = inconclusive; . = not tested or not shown; [ ] = remark or other dose. An excerpt weighted towards active compounds, which were near 19% of everything screened. Calls follow the shape of the dose curve; as a rule, active = well fitted curve in the direction sought with a large enough effect; inconclusive = small, poorly fitted or top-dose-only effect, or another doubt; inactive = no such curve, though single readings can be large; an effect the other way counts as inactive or inconclusive. Unless noted, % is scaled to controls: 0 for no effect and ±100 for the full control effect; potency is read from the fitted curve at half-maximal effect.

SMILES	KB-3-1 tox	TDP1 cell noCPT	HT1080-NT tox	HT1080 IDH1KD tx	DT40 TDP1 CPT	KB-V1 cytotox
O=C(NCC(c1ccco1)N1CCN(c2ccccc2F)CC1)C(=O)NC1CCCC1 (stereo not drawn)	i	9.2µM*	11.4%	6.8%	?	?
Cc1ccc(-c2nnn3c2nc(Cl)c2ccccc23)cc1	i	4.61µM*	-7.1%	0.0%	2.91µM*	i
COc1ccc(C(=O)C[n+]2cccc3cccc(O)c32)cc1	i	-8.9%	.	.	2.1%	i
COc1nc(N)nc(NC(=O)c2cccs2)c1N=O	i	2.31µM*	16.4µM*	18.4µM*	2.06µM*	i
COc1ccc(C(C)=O)cc1CC(=O)Nc1cccc(S(=O)(=O)N2CCOCC2)c1	?	2.7%	1.6%	1.3%	15.5%	i
Cc1ccc2nc(-c3cc(NC(=O)/C=C/c4ccccc4)ccc3Cl)oc2c1	i	16.4µM*	.	.	23.1µM*	i
CC(=O)Oc1cc2cccc(OC(C)=O)c(=O)c2c(OC(C)=O)c1OC(C)=O	i	18.4µM*	?	-19.6%	4.61µM*	?
O=C(COC(=O)c1cc(-c2cccs2)nc2ccccc12)c1ccc(Br)cc1	i	?	.	.	-17.2%	i
CC1(c2ccc(Cl)cc2)NC(=O)N(CC(=O)N2CCN(C(=O)c3cccs3)CC2)C1=O (stereo not drawn)	i	?	-1.6%	1.3%	-27.5%	?
O=C(c1ccc(N2CCCCC2)c([N+](=O)[O-])c1)N(Cc1ccccc1)c1ccccn1	i	18.4µM*	0.0%	-4.6%	16.4µM*	i
NC(CSCC(=O)O)C(=O)O (stereo not drawn)	.	-2.8%	.	.	-7.7%	.
O=C(Nc1ccccc1)Nc1nnc(SCc2ccc(Cl)cc2)s1	i	-21.9%	-0.7%	0.9%	?	i
CCOc1ccc(C(=O)Oc2c(Sc3ccccc3)c(C)nn2C(C)(C)C)cc1OCC	i	?	.	.	?	i
CCOC(=O)[C@H]1[C@H]2COc3ccc(Cl)cc3[C@@H]2N2C(=O)CN(Cc3ccco3)C(=O)[C@@]12C	i	?	-0.1%	1.6%	25.9µM*	i
COc1cccc(CSc2nc3ccccc3[nH]2)c1	i	?	6.2%	5.6%	?	i
CC(C)CSc1oc(-c2ccco2)nc1S(=O)(=O)c1ccc(Br)cc1	i	?	.	.	?	?
COc1ccc(C(=O)Nc2cccc3c2CCCC3)cc1	23.1µM*	5.8µM*	?	?	10.3µM*	i
O=C(Nc1nc2ccccc2[nH]1)NC1CCCCC1	i	2.5%	-3.7%	-18.5%	?	i
N#CCCN(Cc1cccnc1)CN1C(=O)c2ccccc2C1=O	i	-2.7%	0.6%	-5.9%	-1.2%	i
Cc1nc(-c2ccc(S(=O)(=O)Nc3ccc(C)c(N(C)C)c3)cc2)co1	18.4µM*	18.4µM*	.	.	7.31µM*	?
CCCc1c(-c2cccc(Cl)c2)ncn1Cc1ccccc1OC	?	9.2µM*	?	?	5.8µM*	16.4µM*
CCN(Cc1ccccc1)C(=O)c1ccc(C)c(S(=O)(=O)N2CCCCC2)c1	i	16.4µM*	4.3%	4.9%	?	i
O=[N+]([O-])c1cc(S(=O)(=O)N2CCCCCC2)ccc1Cl	i	8.2µM*	23.1µM*	?	?	i
CCOCCCn1c(=S)[nH]c2cc(C(=O)N3CCN(C4CCCCC4)CC3)ccc2c1=O	i	?	2.1%	-1.3%	23.1µM*	i
COc1ccc(NC(=O)c2cc(-c3sc(NC(=O)c4ccccc4)nc3C)n(CCO)n2)cc1	i	?	?	?	?	i
SMILES	KB-3-1 tox	TDP1 cell noCPT	HT1080-NT tox	HT1080 IDH1KD tx	DT40 TDP1 CPT	KB-V1 cytotox
CCOC(=O)C1=C(CN2CCN(c3ccc(Cl)cc3)CC2)NC(=O)NC1c1ccc(OC)cc1 (stereo not drawn)	?	25.9µM*	.	.	20.6µM*	?
CN(C)CCNC(=O)c1ccccc1-c1ccccc1	i	-5.5%	19.9%	5.6%	-2.8%	i
CCOc1ccc(NC(=O)Nc2cc(C)ccc2F)cc1	i	-14.9%	?	?	?	13µM*
CCOc1ccc(N(CC)C(=O)CSc2n[nH]c(-c3ccccc3)n2)cc1	i	?	.	.	?	?
Cc1ccc(S(=O)(=O)Nc2cccc(S(=O)(=O)N3CCCC3)c2)cc1C	i	?	0.2%	0.5%	?	i
O=C(NCC(c1ccco1)N1CCN(c2ccccc2F)CC1)c1cccs1 (stereo not drawn)	i	?	-1.1%	-14.1%	-26.5%	i

High-throughput results: PubChem BioAssay, National Center for Advancing Translational Sciences (NCATS)
